# CYP2C9 inh: blockers of cytochrome P450 2C9 activity – biochemical, luminescence, ADME assay, primary screen; 20% of 96,000 active; P11712; AID 777, 2007; inhibition, % at 5 µM; CYP2C9 Supersomes, luciferin-H conversion;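 active means blocking of liver enzyme CYP2C9 beyond about 50% at 5 µM, limit read from the data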
# CYP2C19 act: human CYP2C19 activators, primary screen, biochemical, luminescence; Cytochrome P450 2C19 (Homo sapiens), P33261; recombinant CYP2C19, luciferin-H EGE luminescence; active compounds read high; 0 = fully inhibited enzyme, 1 = untreated enzyme; activation factor at 5 µM; 96,000 tested, under 10 active; AID 1025, 2008;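 active means activation factor of at least 2 at 5 µM in the primary screen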;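 further: 0 = wells with 2.5 mM tranylcypromine and 1 = vehicle-only wells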
# CYP2C9 activ: human CYP2C9 activators, primary screen, biochemical, luminescence; Cytochrome P450 2C9 (Homo sapiens), P11712; recombinant CYP2C9, luciferin-H conversion; active compounds read high; factor 1 = untreated enzyme, 0 = blocked; activation factor at 5 µM; 1.4% of 96,000 active;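 active means activation factor of 2 or more for CYP2C9 at a 5 µM dose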;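 further: 0 = sulfaphenazole-blocked wells and 1 = vehicle-only wells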
# sEH act: soluble epoxide hydrolase activators, primary screen, biochemical, human sEH; Bifunctional epoxide hydrolase 2 (Homo sapiens), P34913; purified human sEH enzymatic activity, activator screen; activation, % at 2 µM; 0.04% of 91,000 active; AID 717, 2007; in the data active means activation above about 37%
# Target sequence (P34913 whole entry, looked up): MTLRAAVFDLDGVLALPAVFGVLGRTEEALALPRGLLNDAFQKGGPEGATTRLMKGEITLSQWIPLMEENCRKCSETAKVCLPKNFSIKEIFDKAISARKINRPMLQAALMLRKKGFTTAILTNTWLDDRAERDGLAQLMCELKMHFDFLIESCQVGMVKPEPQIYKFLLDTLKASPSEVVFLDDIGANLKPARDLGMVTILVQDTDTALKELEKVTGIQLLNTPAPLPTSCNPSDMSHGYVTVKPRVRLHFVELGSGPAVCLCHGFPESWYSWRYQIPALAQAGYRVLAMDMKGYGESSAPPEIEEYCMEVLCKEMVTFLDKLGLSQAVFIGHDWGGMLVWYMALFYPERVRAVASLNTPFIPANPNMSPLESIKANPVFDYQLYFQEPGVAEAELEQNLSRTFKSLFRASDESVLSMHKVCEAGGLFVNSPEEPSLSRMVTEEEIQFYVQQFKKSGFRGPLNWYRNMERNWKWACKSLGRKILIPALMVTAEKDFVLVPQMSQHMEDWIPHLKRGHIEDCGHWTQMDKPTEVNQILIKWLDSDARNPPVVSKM
# CYP2C19 inh: blockers of cytochrome P450 2C19 activity – biochemical, luminescence, ADME assay, primary screen; CYP2C19 Supersomes, luciferin-H EGE luminescence, 30 min; 21% of 96,000 active; inhibition, % at 5 µM;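 active means CYP2C19 inhibition above a set limit at 5 µM in the primary screen, cut at about 50% in these data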;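 further: plate controls were negative control wells for no effect and 2.5 mM tranylcypromine positive control for full effect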
# sEH inh: soluble epoxide hydrolase inhibitors, primary screen, biochemical, human sEH; Bifunctional epoxide hydrolase 2 (Homo sapiens), P34913; recombinant human sEH enzymatic activity assay; inhibition, % at 2 µM; 0.34% of 91,000 active; in the data active means inhibition above about 80%
# Starred values were filed as active, the others as inactive; x = no result given. The list is not random: actives were taken first. Their share in the collection is about 27%.
SMILES,CYP2C9 inh,CYP2C19 act,CYP2C9 activ,sEH act,CYP2C19 inh,sEH inh
O=C(CS(=O)(=O)c1c[nH]c2ccccc12)N1CCCCC1,-10.1,0.4,1.1,2.9,63.7*,-1.6
CCCC(=O)C1=C(O)C(C(=O)OC)C(C)(C)CC1=NC (centres undefined),0.3,0.8,1,x,22.4,x
Cc1c(OCc2nn[nH]n2)ccc2c(-c3ccccc3)cc(=O)oc12,98.3*,0,0,7.9,95.3*,-8.4
N#CCSc1nc(N)c(C#N)c(C2CCCCC2)c1C#N,52.8*,0.9,0.5,-8.2,10.6,5.7
O=C(Cn1c(C(=O)N2CCc3ccccc3C2)cc2sccc21)c1ccccc1,64.1*,0.3,0.4,-0.8,68.6*,-0.2
COc1cccc(CNC(=O)CN(c2cc(C)cc(C)c2)S(=O)(=O)c2c(C)noc2C)c1,58.4*,0.5,0.4,-1.0,54.8*,-0.2
O=C(CP(=O)(CO)CO)c1ccc(Cl)cc1,-18.7,1.2,1.2,x,-21.7,x
O=C1NC(=O)/C(=C/c2ccccc2Oc2ccc(Cl)cc2)S1,71.6*,0.8,0.3,15.5,16.3,-12.9
COc1ccc(C)cc1-n1nnnc1SCc1cc(=O)n2cc(C)ccc2n1,12.7,0.4,0.9,x,60.6*,x
C=CCn1c(SCC(=O)Nc2ccccc2)nnc1-c1cccc(S(=O)(=O)N2CCOCC2)c1,54.7*,0.3,0.5,1.2,66.5*,-1.8
C=C(C)Cn1c(CCCNC(=O)C(C)(C)C)nc2ccccc21,x,x,x,-7.2,x,9.7
Cc1ccc2c(c1)[nH]c1c(=O)n(Cc3ccccn3)cnc12,8.9,0.8,0.9,7.1,21.3,-8.3
COc1ccc(-c2nnc(SCc3nnc(-c4ccccc4)o3)n2-c2ccccc2)cc1,-2.3,1.1,1,x,-7.8,x
Cc1cccc(-n2ncc3c(NCCCO)ncnc32)c1,64.4*,1,0.4,x,4.4,x
O=C(COc1ccc(Cl)cc1)OCC(=O)N1CCCCCC1,-26.2,0.8,1.3,3.9,18.4,-3.4
COc1ccc(Nc2sc(C(=O)c3ccc(Cl)cc3)c(N)c2C(=O)Nc2ccccc2OC)cc1,76.5*,0.6,0.2,18.7,39.4,-15.5
CCN1CCN(CC(=O)NC2CCCC2)C(=O)C1=O,6.7,1,0.9,x,1.0,x
COCCNC(=O)c1ccc(CS(=O)(=O)c2ccc(Cl)cc2)o1,15.4,0.9,0.8,5.4,10.3,-8.3
CCN1C(=O)c2cccc3c(S(=O)(=O)NCc4ccco4)ccc1c23,x,x,x,18.1,x,-20.5
CCn1c(SCC(=O)Nc2cc(C)on2)nnc1-c1cccs1,31.1,0.2,0.7,-9.5,83.3*,9.1
COc1ccc(C2NC(=O)NC3=C2CCc2ccccc23)cc1 (centres undefined),16.1,0.2,0.8,-6.9,80.7*,8.3
CC(=O)c1sc(Nc2ccccn2)nc1C,-4.1,1.2,1,-1.3,-16.4,0.2
CC(C)COC(=O)Nc1ccc(C(=O)O)cc1,6.3,0.7,0.9,-5.6,28.6,6.1
Cc1cc(C)cc(OCC(=O)Nc2ccccc2C(=O)NCc2ccco2)c1,80.0*,0.1,0.2,6.2,91.4*,-3.4
CCc1cccc(NC(=O)c2ccc(NS(=O)(=O)c3c(C)noc3C)cc2)c1,51.2*,0.9,0.5,-22.4,6.6,23.9
SMILES,CYP2C9 inh,CYP2C19 act,CYP2C9 activ,sEH act,CYP2C19 inh,sEH inh
CCC(CC)C(=O)N(CCc1ccc(OC)cc1)Cc1nc2ccccc2c(=O)[nH]1,44.1,0.7,0.6,0.0,32.0,-2.1
Cc1cc(N2CCOCC2)nc2ccc(NC(=O)CCC(=O)N3CCCC(C)C3)cc12 (centres undefined),-8.4,1,1.1,x,1.6,x
Cc1ccc(NC(=O)C2CCCN(S(=O)(=O)c3c(C)noc3C)C2)cc1F (centres undefined),18.5,0.7,0.8,-39.1,28.1,40.9
CCCCn1nnnc1SCC(=O)N1CCCC1,-8.9,1,1.1,-3.0,1.1,2.9
CCCC(=O)C1=C(O)C(C(=O)OC)C(C)(C)CC1=Nc1ccncc1 (centres undefined),60.7*,0.1,0.4,x,89.7*,x
CCCCCn1c(SCCc2ccccc2)nc2c1c(=O)[nH]c(=O)n2C,60.9*,0.6,0.4,-4.2,39.7,4.8
O=C(CSc1nc2nc[nH]c2c(=O)[nH]1)NC1CCCCC1,-12.0,1.2,1.1,14.6,-15.6,-16.8
COc1ccc(C2CC(c3ccc(Cl)c(Cl)c3)Nc3nc(N)nn32)cc1 (centres undefined),23.6,0.8,0.8,16.6,16.1,-11.8
O=C(NCCO)c1cccc(Nc2nc(-c3ccccc3)c3cc(Cl)ccc3n2)c1,-4.1,0.8,1,-3.9,16.5,7.8
O=C(Cc1ccccc1)NC(NCCCN1CCOCC1)(C(F)(F)F)C(F)(F)F,18.1,0.8,0.8,4.7,15.2,-5.2
O=C(CSc1cn(CCNC(=O)c2ccccc2)c2ccccc12)NCc1ccco1,97.2*,0,0,x,99.0*,x
O=C(COc1ccc(Cl)cc1Cl)N1CCCC1,-11.6,0.8,1.1,6.2,15.3,-10.9
CCCC1(c2ccccc2)NC(=O)N(CCN2C(=O)c3ccccc3C2=O)C1=O (centres undefined),37.7,0.1,0.6,4.4,89.3*,-3.1
O=C(CSc1ccc2c(c1)OCCO2)Nc1ccc(Br)cc1,74.9*,0,0.3,-19.5,95.4*,20.4
COc1ccc(C(=O)OCn2nnc3ccccc3c2=O)cc1OC,6.5,1,0.9,-0.4,-1.4,-0.7
c1ccc2c(c1)nc(N1CCOCC1)c1nncn12,15.1,1,0.8,6.9,2.5,-9.9
c1cc(-c2nnc3n2CCC3)[nH]n1,-11.9,0.9,1.1,x,12.7,x
O=C(CCCCn1c(=O)c2ccccc2n(CC(=O)NC2CCCC2)c1=O)NCc1ccco1,61.9*,0.8,0.4,x,18.5,x
CCS(=O)(=O)N1Cc2ccccc2CC1C(=O)NC(C)C12CC3CC(CC(C3)C1)C2 (centres undefined),17.4,1.1,0.8,-0.7,-12.1,2.1
COc1cccc(C2CC(c3ccccc3OC)n3nc(N)nc3N2)c1 (centres undefined),11.3,0.4,0.9,5.4,62.9*,-3.6
COc1ccc(CNC(=O)c2csc(Cc3ccc(Cl)cc3)n2)cc1,61.8*,0.4,0.4,-6.5,56.8*,8.6
CC(C)Cc1nnc(NS(=O)(=O)c2ccc(Cl)cc2)s1,70.5*,0.9,0.3,-6.1,9.0,5.2
CCc1cccc2c(C(=O)COC(=O)c3c(C)noc3C)c[nH]c12,6.7,0.9,0.9,10.2,11.0,-8.9
CC(NC(=O)Cc1ccc(-c2ccccc2)cc1)c1ccccc1 (centres undefined),34.3,0.8,0.7,-20.0,21.8,21.8
COc1cccc(C2=NO[C@@H]3C(=O)N(c4ccc5c(c4)OCCO5)C(=O)[C@H]23)c1OC,12.7,1,0.9,3.2,1.5,-1.5
O=C(O)C1C2CCC(C2)C1C(=O)NCc1ccccn1 (centres undefined),16.5,0.9,0.8,-2.2,8.9,2.9
C=CCc1cccc(/C=N/c2ncccc2O)c1O,-12.7,1,1.1,10.2,-3.7,-9.1

# Compound activity (PubChem BioAssay)
